Each structure is given as a SMILES string. Measured potencies and affinities stand elsewhere. The source made the active and inactive calls. How the calls were made is not given here.

In general, inhibition refers to the change of the read-out against control, counted positive when it falls.

This experiment is described as follows: CCR5-tropic HIV-1 fusion blockers – cell-based, CCR5-tropic Env, dose response (AID 2279). The settings on record: CCR5-tropic HIV-1 Env, reporter read-out; series mostly up to 50 µM; inhibition: at the top concentration.
Take `O=C(COc1cccc2ccccc12)Nc1ccc(Cl)cc1C(=O)O`: the “inhibition” value is 5.35% [at 25 µM] (inactive).

As to `CCOC(=O)c1sc(N2C(=O)C(O)=C(C(=O)c3ccco3)C2c2cccc([N+](=O)[O-])c2)nc1C` (stereo not given), the “inhibition” value was 17.9% (inactive).

For `O=C1NN(c2ccccc2)C(=O)/C1=C\c1cccc(OC(=O)c2cccs2)c1`, the “inhibition” value is 10.8% (inactive).

For `Cc1c(Cl)cccc1NS(=O)(=O)c1ccc2c(c1)C1C=CCC1C(c1ccc(C(=O)O)cc1)N2` (stereo not given), the “inhibition” value was 39.9% (inactive).

Consider `N=C1/C(=C/c2ccc(-c3cccc(C(=O)O)c3)o2)C(=O)N=C2SC=C(c3ccccc3)N12`, for which the “inhibition” value was 30.6% (inactive).

Regarding `O=C(O)c1cc(N2N=C(C(F)(F)F)/C(=C/C=C/c3ccco3)C2=O)ccc1Cl`, the “inhibition” value was 17.9% (inactive).

With `COc1ccc(/C=N/NC(=O)c2[nH]c3ccc(Br)cc3c2-c2ccccc2)c(C(=O)O)c1OC`, the “inhibition” value was 4.8% (inactive).

On to `CCOc1cc(/C=C2/C(=N)N3C(=NC2=O)SN=C3S(=O)(=O)C(C)C)ccc1OC(=O)c1ccco1`, for which the “inhibition” value is -12.2% (inactive).

For `O=C(NN1C(=O)/C(=C\c2ccc(O)c([N+](=O)[O-])c2)SC1=S)c1ccccc1Cl`, the “inhibition” value is 2.89% (inactive).

In the case of `COc1ccc(-c2csc(NC(=O)CSc3nc(C)nc4sc(C(=O)O)c(C)c34)n2)cc1`, the “inhibition” value is -1.45% (inactive).

Take `CCc1oc2ccccc2c1C(=O)c1cc(Br)c(O)c(Br)c1`: the “inhibition” value was 31% (inactive).

Take `N#Cc1c(-c2ccccc2)nc(SCc2ccc(Cl)cc2)[nH]c1=O`: the “inhibition” value is 7.41% (inactive).

Take `N#Cc1c(-c2cccs2)nc(SCc2ccc(Cl)cc2)[nH]c1=O`: the “inhibition” value was 17.8% (inactive).

For the compound `C=CC#CC[N+]1(CC#Cc2ccccc2)CCOCC1`, the “inhibition” value is -3.27% (inactive).

For `Cc1ccc(/C=C2\SC(=S)N(CCCC(=O)Nc3ccccc3C(=O)O)C2=O)cc1`, the “inhibition” value was 29.7% (inactive).

(Values after PubChem BioAssay AID2279 (Southern Research Specialized Biocontainment Screening …, 2010).)
